Screening data (PubChem BioAssay)
A selection: hits, their analogues and other compounds. The true share with any hit is near 1.4%.
MCL1 BIM primary – inhibitors of MCL1 binding to BIM-BH3, primary screen, biochemical, fluorescence polarization | GST-MCL1 / FITC-Bim-BH3 fluorescence polarization | inhibition, % at 10.9 µM | 320,000 tested, 0.68% active | AID 2057, 2009;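 active = inhibition above the mean inhibition of all tested compounds plus 3 SD, set per campaign, cut at about 40% in these data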;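 note: higher means more loss of mP so more displacement of Bim peptide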
GLD-1 RNA inh – GLD-1/TGE RNA complex disruptors, primary screen, biochemical, fluorescence polarization | AID 2280, 2010 | purified GLD-1 + fluorescein TGE RNA | 320,000 tested, 0.44% active | inhibition, % at 5.96 µM;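 active = percent inhibition above a per-plate cutoff, the plate mean of test compounds plus 3 SD, cut at about 30% in these data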
Target sequence (Q17339 whole entry, looked up): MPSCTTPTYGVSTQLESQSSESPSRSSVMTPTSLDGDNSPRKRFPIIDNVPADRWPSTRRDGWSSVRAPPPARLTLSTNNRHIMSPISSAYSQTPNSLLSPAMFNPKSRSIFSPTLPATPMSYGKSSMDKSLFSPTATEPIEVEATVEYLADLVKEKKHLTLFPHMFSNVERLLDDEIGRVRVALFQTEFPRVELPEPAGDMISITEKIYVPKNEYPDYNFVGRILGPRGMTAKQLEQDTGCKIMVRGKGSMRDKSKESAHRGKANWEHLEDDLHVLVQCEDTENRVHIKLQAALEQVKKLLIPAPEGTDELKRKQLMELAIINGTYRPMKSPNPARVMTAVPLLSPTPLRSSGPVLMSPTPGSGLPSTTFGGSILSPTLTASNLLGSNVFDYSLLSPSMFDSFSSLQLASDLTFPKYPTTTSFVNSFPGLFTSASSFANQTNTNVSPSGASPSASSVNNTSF
E coli Lon inh – inhibitors of E. coli Lon protease, primary screen, biochemical, fluorescence polarization; purified E. coli Lon protease; inhibition, % at 7.94 µM; 360,000 tested, 0.42% active; AID 602123, 2011; in the data active = inhibition above about 13%, passing the limit was not always enough
EBV gp42 inh – Epstein-Barr virus gp42 inhibitors, primary screen, biochemical, uHTS, fluorescence polarization. Glycoprotein 42 (Epstein-Barr virus (strain AG876)), Q1HVG2. inhibition, % (tested at 21.74 µM). Fluorescence polarization binding assay, mP read-out. 220,000 tested, 0.42% active. AID 1085, 2008; in the data active = inhibition above about 50%
Target sequence (Q1HVG2 whole entry, looked up): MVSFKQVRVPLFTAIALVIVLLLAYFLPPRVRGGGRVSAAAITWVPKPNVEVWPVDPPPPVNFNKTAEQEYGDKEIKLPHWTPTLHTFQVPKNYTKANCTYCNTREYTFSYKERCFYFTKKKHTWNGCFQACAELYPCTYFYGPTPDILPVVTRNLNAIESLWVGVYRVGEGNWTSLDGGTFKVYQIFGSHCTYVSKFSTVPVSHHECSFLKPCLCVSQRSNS
Bcl-xL primary – inhibitors of human Bcl-xL, primary screen, biochemical, fluorescence polarization, HTS. inhibition, % at 10.9 µM. Bcl-2-like protein 1 (Homo sapiens), Q07817. GST-Bcl-xL / FITC-Bim BH3 peptide fluorescence polarization. 320,000 tested, 0.7% active;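 active = inhibition above the mean of all tested compounds plus 3 SD, cutoff set per campaign, cut at about 30% in these data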;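 note: inhibitors lower millipolarization by displacing the labeled peptide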
MEX-5 binding – MEX-5 zinc finger RNA-binding disruptors – biochemical, C. elegans, fluorescence polarization, MLPCN library, primary screen; MEX-5/FITC-TCR2 RNA binding; stronger effect = lower value; activity score (negative = inhibition of binding), % at 10 µM; 300,000 tested, 0.38% active;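 active = inhibition past about -25% in most replicates, and total fluorescence under double the plate's negative control median, limit read from the data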
E coli Lon conf – E. coli Lon protease inhibitor retest, confirmation, biochemical, fluorescence polarization. shares compounds with E coli Lon inh. inhibition, % at 7.94 µM. purified E. coli Lon. 1,400 tested, 31% active. AID 602230, 2012; in the data active = inhibition above about 16%
Each line names hits and unclear results; the compound was inactive in the other large screens (follow-up assays come after a bar, where shown).

CC1(C)CC(=O)c2cnc(NCC3CCCO3)nc2C1 (stereo not given)	none
CCOC(=O)N1CCC(NC(=O)Cn2c3c(c(-c4ccccc4Cl)cc2=O)CCC3)CC1	E coli Lon inh 19.8 | E coli Lon conf inactive
O=c1[nH]c(Nc2ccccc2Cl)cc2ccccc12	none (no result: EBV gp42 inh)
N#Cc1ccccc1NC(=O)COC(=O)c1ccc(F)cc1F	E coli Lon inh 17 (no result: EBV gp42 inh) | E coli Lon conf inactive
CCOc1ccc(N2C(=O)CC(Cc3cc(C)cc(C)c3)C2=O)cc1 (stereo not given)	none (no result: MCL1 BIM primary, GLD-1 RNA inh, EBV gp42 inh, Bcl-xL primary)
C[C@@]12CCC3[C@@](CCC4[C@@]3(C)CCC[C@@]4(C)C(=O)N3CCCCC3)(CC1=O)C2 (stereo not given in full)	E coli Lon inh 28 (no result: EBV gp42 inh, MEX-5 binding) | E coli Lon conf inactive
CCc1ccc[n+](-c2[nH]c(=O)sc2/C=N/N=C(\[O-])c2ccncc2)c1	none (no result: EBV gp42 inh)
CCn1ccc(C(=O)Nc2ccccc2SC)n1	none
CCOc1ccccc1OCC(=O)NN=C1CCCC(=O)C1	E coli Lon inh 35.9 (no result: MCL1 BIM primary, EBV gp42 inh, Bcl-xL primary, MEX-5 binding) | E coli Lon conf inactive
COc1ccc(CN(C)CCCn2cnc3c(OC)ncnc32)cc1OC	none (no result: MCL1 BIM primary, GLD-1 RNA inh, EBV gp42 inh, Bcl-xL primary, MEX-5 binding)
CC1(C)CC(=O)C2=C(C1)Nc1ccccc1NC2c1ccc2c(c1)OCO2 (stereo not given)	E coli Lon inh 36 | E coli Lon conf 16
COc1cccc(C=C2SC(=S)NC2=O)c1	none (no result: MCL1 BIM primary, GLD-1 RNA inh, EBV gp42 inh, Bcl-xL primary, MEX-5 binding)
CCOc1ccc(N2C(=O)CC(N)C2=O)cc1 (stereo not given)	E coli Lon inh 18.2 | E coli Lon conf inactive
CC(C)C[C@@H](CNC(=O)OC(C)(C)C)NC(=O)c1nc[nH]c1C(=O)N[C@@H](CC(C)C)C(=O)CNC[C@H](CC(C)C)NC(=O)c1nc[nH]c1C(=O)N[C@@H](Cc1c[nH]c2ccccc12)C(=O)OC(C)(C)C	none (no result: MCL1 BIM primary, EBV gp42 inh, Bcl-xL primary, MEX-5 binding)
COc1ccc(CCNC(=O)C(=O)NCC2OCCN2S(=O)(=O)c2cccs2)cc1 (stereo not given)	none (no result: EBV gp42 inh)
NS(=O)(=O)c1ccc(CCNC(=O)COC(=O)/C=C/c2cc(Br)ccc2F)cc1	none (no result: MCL1 BIM primary, EBV gp42 inh, Bcl-xL primary, MEX-5 binding)
CC1(C)CC(=O)C(C(=S)Nc2ccccc2)=C(NC2CC(C)(C)NC(C)(C)C2)C1	E coli Lon inh 58.8 | E coli Lon conf inactive
O=C(Nc1ccc(F)c(Cl)c1)c1csc(COCCO)n1	none (no result: MCL1 BIM primary, GLD-1 RNA inh, EBV gp42 inh, Bcl-xL primary, MEX-5 binding)
CCCCc1nc(NCCNC(=O)c2ccccc2)c(C#N)c2c1CSC(C)(C)C2	E coli Lon inh 12 | E coli Lon conf inactive
COc1ccc(C2N(c3ccc(OC)cc3)C(=O)C3CCCN32)cc1 (stereo not given)	none
Cc1c(C(=O)O)sc2nc(-c3cccs3)cc(C(F)(F)F)c12	none (no result: EBV gp42 inh)
O=C1c2sccc2-c2cccc3cccc1c23	E coli Lon inh 54.1 (no result: MCL1 BIM primary, GLD-1 RNA inh, EBV gp42 inh, Bcl-xL primary, MEX-5 binding) | E coli Lon conf 29.8
COc1c(O)cccc1[C@@H](O)C1CCN(CCc2ccc(F)cc2)CC1	GLD-1 RNA inh 58, E coli Lon inh 35, Bcl-xL primary 41, MEX-5 binding -29 (no result: EBV gp42 inh) | E coli Lon conf inactive
Cc1ccc[n+](-c2[nH]c(=O)sc2/C=N/N=C(\[O-])CCn2c3ccccc3c3ccccc32)c1	none
O=C(CCNC(=O)C1CCN(S(=O)(=O)c2ccc(F)cc2)CC1)NCc1ccccc1Cl	E coli Lon inh 17 (no result: EBV gp42 inh) | E coli Lon conf inactive
COc1ccc(CNC(=O)C2(CC3CC(c4ccccc4)=NO3)CCNCC2)cc1 (stereo not given)	none (no result: EBV gp42 inh)
COc1ccc(C)cc1Nc1n[n+](C)c(-c2ccc(O)cc2O)s1	none (no result: EBV gp42 inh)
O=C(O)c1cc(-c2ccc(/C=C3\NC(=O)N(c4ccccc4)C3=O)o2)ccc1Cl	none
COc1cc2[nH]c(=S)nc(NCc3ccccc3)c2cc1OC	none (no result: EBV gp42 inh)
O=C(c1ccccc1)c1ccc(C(=O)N2CCN(c3ccccc3Cl)CC2)cc1	E coli Lon inh 18 (no result: EBV gp42 inh, MEX-5 binding) | E coli Lon conf inactive
Cc1cc(C)c2nc3sc(=Cc4ccc(-c5ccccc5C(=O)O)o4)c(=O)n3c2c1	none (no result: MCL1 BIM primary, GLD-1 RNA inh, EBV gp42 inh, Bcl-xL primary, MEX-5 binding)
CC(=O)NNc1nc(-c2ccccc2)c2cc(Cl)ccc2n1	none (no result: MCL1 BIM primary, GLD-1 RNA inh, EBV gp42 inh, Bcl-xL primary, MEX-5 binding)
O=C(CSCc1nc2c(nnn2Cc2ccc(F)cc2)c(=O)[nH]1)Nc1cccc(C(F)(F)F)c1	E coli Lon inh 16 (no result: MEX-5 binding) | E coli Lon conf inactive
CC(Nc1cccc2ccccc12)C(=O)N/N=C/c1ccccn1 (stereo not given)	E coli Lon inh 24 | E coli Lon conf inactive
CC(=O)c1cc(-c2ccccc2)[nH]c1N1CCOCC1	E coli Lon inh 63 | E coli Lon conf inactive
COc1ccccc1C(=O)NCCn1ccc2ccccc21	E coli Lon inh 16 | E coli Lon conf inactive
Cc1ccc(C(=O)NCCc2ccc(F)cc2)s1	E coli Lon inh 14.1 | E coli Lon conf inactive
COc1ccc(Cl)cc1-c1cc(C(=O)Nc2ccc(C(C)(C)C)cc2)[nH]n1	none (no result: MCL1 BIM primary, GLD-1 RNA inh, EBV gp42 inh, Bcl-xL primary, MEX-5 binding)
C[C@@H]1CN([C@H](C)CO)C(=O)c2cc(Br)cnc2O[C@H]1CN(C)C(=O)CC1CC1	none (no result: MCL1 BIM primary, GLD-1 RNA inh, EBV gp42 inh, Bcl-xL primary, MEX-5 binding)
COc1ccc(C2(c3ccc(OC(C)=O)cc3OC(C)=O)CC(c3ccccc3)NC(=S)N2)cc1 (stereo not given)	E coli Lon inh 21 | E coli Lon conf inactive
Cc1cc(C)c(Cn2c(=O)n(CCCC(=O)NCc3ccco3)c(=O)c3ccccc32)c(C)c1	E coli Lon inh 18 (no result: EBV gp42 inh) | E coli Lon conf inactive
O=C1N[C@@H](Cc2ccccc2)C(=O)N2[C@H]1C[C@]1([C@]34C[C@H]5C(=O)N[C@@H](Cc6ccccc6)C(=O)N5[C@H]3N(S(=O)(=O)c3ccccc3)c3ccccc34)c3ccccc3N(S(=O)(=O)c3ccccc3)[C@H]21	E coli Lon inh 55 (no result: EBV gp42 inh) | E coli Lon conf inactive
CCOc1ccc(-c2c[n+](=O)c3c(n2[O-])CCCC3)c(OCC)c1	E coli Lon inh 68 | E coli Lon conf inactive
Cc1cc2nc3c(=O)[nH]c(=O)[nH]c3nc2c([N+](=O)[O-])c1N	E coli Lon inh 95, EBV gp42 inh 150 (no result: MCL1 BIM primary, GLD-1 RNA inh, Bcl-xL primary, MEX-5 binding) | E coli Lon conf 182
COc1ccc(Oc2cc(Cl)nc(N)n2)cc1	none
Nc1cc2c(cc1[N+](=O)[O-])OCCO2	none
CCCOc1ccc(S(=O)(=O)N2CCCC2)cc1[N+](=O)[O-]	none
CCOc1ccc(OCCC(=O)NNC(=O)c2ccncc2)cc1	none (no result: EBV gp42 inh, MEX-5 binding)
CCOC(=O)N1CCN(C(=O)CSc2ccc3nnc(-c4ccccn4)n3n2)CC1	none
COc1ccc(N2C3=C(CC4=C2CC(C)(C)CC4=O)C(=O)CC(C)(C)C3)cc1	none
CCOC(=O)C1(C)CCCN(C(=O)c2ccc(OC(F)F)cc2)C1 (stereo not given)	none (no result: MCL1 BIM primary, GLD-1 RNA inh, EBV gp42 inh, Bcl-xL primary, MEX-5 binding)
CCOC(=O)CSc1nc2cc(C)ccc2cc1C#N	E coli Lon inh 27 | E coli Lon conf inactive
Nc1cccc2c(=O)[nH][nH]c(=O)c12	none (no result: MCL1 BIM primary, GLD-1 RNA inh, EBV gp42 inh, Bcl-xL primary, MEX-5 binding)
